Screens as filed in PubChem BioAssay.
N370S GC mod – qHTS Assay for Inhibitors and Activators of N370S glucocerebrosidase as a Potential Chaperone Treatment of Gaucher Disease | Lysosomal acid glucosylceramidase (Homo sapiens), P04062 | N370S GC spleen homogenate, 4MU-glucoside fluorescence | Potency, µM (highest dose often 59.4 µM), for the others: at the top dose activity change, negative = inhibition, actives largely listed as inhibitors | 0.092% of 330,000 active;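 note: potency is the fitted concentration of half-maximal effect; 0% = full enzyme activity and -100% = no enzyme basal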
p53 reactivation – qHTS assay for re-activators of p53 using a Luc reporter. 0.063% of 320,000 active. AID 504706, 2011. Potency, µM (titrated, usually from 92.2 µM), without a hit: at the highest dose activity change, positive = activation, actives largely listed as activators. H1299 p53-A138V BP100-luciferase reporter, luminescence, 24 h; note: potency is the fitted concentration of half-maximal effect; % of control where 0% means no effect; nearly all actives have a fitted effect of over 45% in size
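H1299 (p53-null), stable ts p53-A138V + BP100-Luc; 1000 cells/well, Opti-MEM/10% FBS; cpd 4 pt, 1:5; 24 h, 37 deg C, 5% CO2; detection reagent 10 min RT; luminescence.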
GLS inhibitor – qHTS for Inhibitors of Glutaminase (GLS); GLS enzymatic activity, qHTS titration; Potency, µM (doses to about 45.5 µM), for the others: top-dose activity change, negative = inhibition, hits mostly inhibitors; 0.21% of 410,000 active; AID 624170, 2012; note: potency is the fitted concentration of half-maximal effect; % is set by controls: 0 for no effect and ±100 for the full control effect
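Compounds were pin-transferred onto hKGA, after which L-glutamine (1 mM solution) and a detection mix of glutamate oxidase, HRP and Amplex Red were added. Initial and 30 min RT fluorescence reads were collected.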
TSHR antag – Antagonists of the Thyroid Stimulating Hormone Receptor: HTS campaign. 0.2% of 330,000 active. AID 504810, 2011. TSHR-expressing cells, TSH-stimulated cAMP HTRF, 2 h; active compounds read low. activity change, negative = inhibition, % at 11.5 µM. Thyrotropin receptor (Homo sapiens), P16473;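 active = activity change below a set negative limit, meaning inhibition stronger than a set level, cut at about -70% in these data; inconclusive = activity change between two set negative limits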; note: % is set by controls: 0 for no effect and ±100 for the full control effect
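Read-out is FRET at 665 nm (cryptate excitation 337 nm) from a cryptate-tagged anti-cAMP antibody, competed by cell cAMP against cAMP-d2. Compounds are tested on freshly harvested TSHR cells challenged with 4nM TSH (EC80) for 2 hours at 37 deg C.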
BRCA1 expr up – qHTS Assay to Identify Small Molecule Activators of BRCA1 Expression; AID 624202, 2012; 1.1% of 380,000 active; Potency, µM (titrated, usually from 46.1 µM), for the others: at the top dose activation, most hits filed as activators; MCF7-BRCA1-FFLuc reporter, luminescence, 48 h; response scale: scaled: vehicle 0%, 10 µM genistein 100%; note: potency is the fitted concentration of half-maximal effect; nearly all actives have a fitted effect of over 80% in size
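Luminescence from a BRCA1-driven firefly luciferase in MCF7 cells was the read-out, taken 15 min after substrate addition following 48 h compound exposure at 37 °C. Data were normalized to a 10 microM genistein control and DMSO vehicle.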
TCR activator – Activators of T cell receptors: qHTS campaign; 330,000 tested, under 10 active; Potency, µM (titrated, usually from 9.22 µM), inactives show at the top dose activation of IL-2 secretion, most hits filed as activators; primary human leukocytes, anti-CD3, IL-2 HTRF, 48 h; note: % of control where 0% means no effect
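Compounds are tested in HTS on primary human leukocytes co-incubated with a-CD3 beads for 48 hr. IL-2 output is measured by time-resolved FRET.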
The depositor's hits bear a star; ? = inconclusive; / = no result given; [ ] = another dose, or the depositor's remark. A selection: hits, their analogues and other compounds. The true share with any hit is near 1.4%. Unless noted, calls come from the whole dose curve; as a rule, active = well fitted curve in the direction sought with a large enough effect; inconclusive = small, poorly fitted or top-dose-only effect, or another doubt; inactive = no such curve, though single readings can be large; an effect the other way counts as inactive or inconclusive.

SMILES	N370S GC mod	p53 reactivation	GLS inhibitor	TSHR antag	BRCA1 expr up	TCR activator
N[C@@H](Cc1cc(CP(=O)(O)O)cc(-c2ccccc2Cl)c1)C(=O)O	5%	/	/	/	/	/
O=C(O)c1ccc(COc2ccc([N+](=O)[O-])cc2Cl)cc1	/	/	7%	/	13µM*	/
Cc1ccc(Nc2ncnc3ccccc23)cc1	-26%	13%	0%	-4	5.6µM*	11%
COc1ccc(NC(=S)N(C(C)C)C2CCN(C(C)C)CC2)cc1Cl	12%	2%	/	-81*	/	/
Cc1ccc(Cn2c(N/N=C/c3ccncc3)nc3c2c(=O)n(C)c(=O)n3C)cc1	-11%	-2%	?	-3	-36%	7%
COc1cccc(C(=O)Nc2nc3c(s2)CN(C)CC3)c1	7%	3%	16%	27	14µM*	3%
CC(C)(C)c1ccc(O)c(N=Cc2cccc([N+](=O)[O-])c2)c1	/	/	/	/	28%	/
CN(Cc1ccc(F)cc1)C(=O)CCc1nnc(-c2ccccc2)o1	6%	10%	-6%	-9	14µM*	-2%
CCn1ccc(C(=O)Nc2ccc(Cl)cn2)n1	10%	?	-5%	-3	2.5µM*	0%
CO/N=C(/C(=O)N[C@@H]1C(=O)N2C(C(=O)[O-])=C(C[n+]3ccn4ncccc43)CS[C@H]12)c1nsc(N)n1	/	/	-24%	/	/	/
Cc1ccc(-c2cc(N)n3nc(-c4ccc(C)cc4)cc3n2)cc1	6%	6%	-2%	-3	-24%	5%
O=C(NC1CCCCC1)c1ccc(-c2ccccc2)cc1	/	/	3%	/	2.2µM*	-3%
CCCOc1ccc(C(=O)Nc2ccc(Cl)c(-c3nc4ncccc4o3)c2)cc1	/	/	-2%	/	/	/
C=CCn1c2ccccc2c(=O)c2cc(C#Cc3ccccn3)ccc21	/	?	-6%	15	8.9µM*	1%
COc1cccc(C(=O)Nc2ccc3c(c2)C(=O)c2ccccc2C3=O)c1	1%	21%	2%	-11	?	-8%
O=C(CSc1nc2nn(-c3ccccc3)c(=O)c-2c2n1CCCCC2)c1ccc(O)c(O)c1	/	28µM*	10%	-16	-25%	-3%
CCOC(=O)c1ccc(NC(=O)c2ccco2)cc1	4%	35%	-6%	-5	7.1µM*	7%
CC(=O)OC[C@@H]1O[C@H](C/C=N\O[C@@H](C)c2cn([C@H](CO)Cc3ccccc3)nn2)C=C[C@@H]1OC(C)=O	-22%[12.8 µM]	/	/	/	/	/
O=C1C(Cl)=C(NCC2CCCO2)C(=O)N1CCc1ccccc1 (stereo not drawn)	6%	?	0%	-1	7.9µM*	7%
O=C(c1ccco1)N1CCN(c2ccc(N3CCCCC3)nn2)CC1	18%	?	0%	-3	10µM*	-3%
Cc1c(F)c(N2CCNC(C)C2)cc2c1c(=O)c(C(=O)O)cn2C1CC1 (stereo not drawn)	/	/	-3%	/	/	/
COC(=O)[C@@H]1[C@@H](O)[C@]2(O)c3ccccc3O[C@]2(c2ccccc2)[C@H]1c1ccccc1	9%[12.8 µM]	/	/	/	/	/
